Screening results: PubChem, Broad Institute
Compounds with a hit are over-represented: about 2.2% of the library has one in this group of screens.
Calb FLC – C. albicans growth inhibition with fluconazole, primary screen, CaCi-2 strain, Alamar Blue fluorescence | growth inhibition, % (concentration not given with the values) | C. albicans CaCi-2 (fluconazole-resistant clinical isolate) + fluconazole, 48 h | 0.57% of 300,000 active;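 active means growth inhibition above about 58% in most replicates, limit read from the data, passing the limit was not always enough; inconclusive means exactly half the replicates above a set limit; inactive means most replicates below a set limit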;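 further: all wells also contain fluconazole at 8 µg/ml as a sub-toxic cotreatment; 0% = median of DMSO wells and 100% = median of geldanamycin control wells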
PfHsp90 set2 – growth inhibition of PfHsp90-expressing yeast, primary screen, antimalarial PfHsp90 inhibitor project, S. cerevisiae, BacTiter-Glo luminescence, single point, set 2 | BacTiter-Glo ATP, 48 h; yeast lacking PDR1 and PDR3 efflux regulators | inhibition, % at 9.4 µM | 0.32% of 310,000 active;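 active means every replicate shows inhibition above about 80%, whatever the replicate mean, limit read from the data; inconclusive means mean inhibition reaches the set limit but some replicate falls short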;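 further: 0% = DMSO neutral controls and 100% = 20 µM radicicol positive controls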
Beta apoptosis – inhibitors of cytokine-induced beta cell apoptosis, primary screen, luminescence. INS-1E cytokine-induced death, ATP luminescence, 48 h; percent of positive-control rescue, neutral wells zero. protection from apoptosis, % (concentration not given with the values). 0.8% of 300,000 active. AID 435005, 2010;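 active means Every replicate reaches about 75%, or at least half do and their mean reaches it too, limit read from the data; inconclusive means At least half of replicates reach the limit but their mean does not; inactive means Under half of replicates reach the limit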;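 further: 0% = cytokine-treated negative control wells and 100% = positive control rescue; higher means more ATP so stronger rescue from cytokine killing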
Shn3 3UTR inh – reduction of Shn3 3'UTR firefly luciferase signal, primary screen, Schnurri-3 inhibitor project, cell-based, Clone20 osteoblasts, set 2; Clone20 osteoblast Shn3 3'UTR firefly luciferase, 24 h; inhibition, % at 12.5 µM; 0.52% of 360,000 active; AID 588674, 2011;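 active means mean inhibition of at least 75% with every replicate also reaching 75%; inconclusive means mean inhibition at least 75% but some replicate below; inactive means mean inhibition below 75%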;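 further: 0% = median of neutral control wells and 100% = pilot-screen positive control compound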
CSC inhib – cancer stem cell viability inhibitors, primary screen, luminescence | cancer stem cell-like cells viability | AID 2717, 2010 | inhibition, % at 7.5 µM | 1.1% of 300,000 active; in the data active means inhibition above about 75%; inconclusive means no clear call, values can overlap the other calls; tested in HMLE shEcad cells
Active calls of the source: *; ? = inconclusive; . = no result shown; + = active, no number.

SMILES | Calb FLC | PfHsp90 set2 | Beta apoptosis | Shn3 3UTR inh | CSC inhib
O=C(CNc1cccc(S(=O)(=O)N2CCCC2)c1)Nc1ccc(F)cc1F | 4 | 23 | -2 | 14 | -9
COc1ccc2c(c1)[C@H]1[C@H](CO2)[C@H](c2ccccc2)[C@]2(C)C(=O)Nc3ccc(Cl)cc3C(=O)N12 | . | 137* | . | 3 | .
O=C(C(Sc1ccccc1)c1ccccc1)N1CCN(c2ccccc2F)CC1 (stereo not given) | -1 | -8 | 90* | 10 | .
Cc1ccc(N2C(=O)CC(Cc3ccc(Cl)cc3)C2=O)cc1 (stereo not given) | -10 | 27 | 2 | 6 | -13
COc1ccc(CC(N)c2csc(NC(=O)Nc3cccc(C(F)(F)F)c3)n2)cc1 (stereo not given) | . | . | . | 96* | .
NC(=S)N/N=C/c1ncc(C(F)(F)F)cc1Cl | 0 | 14 | 65 | 91* | 91*
O=C(/C=C/c1ccc(N2CCC(c3ccccc3)=N2)cc1)c1ccccc1 | 38 | . | 7 | . | 92*
CC(C)c1ccc(NC(=O)C2CCC(CNC(=O)[C@@H]3Cc4ccccc4CN3)CC2)cc1 (stereo not given in full) | -11 | -5 | 15 | 15 | -2
O=C(NCc1cc(Cl)cc(Cl)c1)c1csc([C@@H]2C[C@H](O)[C@@H](CO)O2)n1 | . | . | . | 2 | .
O=C1CCc2ccc(OCCCCN3CCN(c4cccc(Cl)c4Cl)CC3)cc2N1 | 105* | 22 | 3 | 19 | 17
Cc1nc2c(-c3ccc(Cl)cc3)c(C)[nH]n2c(=O)c1Cc1ccccc1 | -4 | -16 | 98* | 38 | -9
Cc1ccccc1CN1CC2=C(CCN(Cc3ccccc3)C2=O)N2CCN=C12 | . | . | . | 81* | .
O=C(CN1CCN(c2ccccc2F)CC1)Nc1nnc(C(F)(F)F)s1 | 86* | 12 | 3 | -17 | 1
O=C(Oc1c(Cl)cc(Cl)c2cccnc12)c1ccco1 | 101* | 129* | 91* | 64 | +
CCn1c2ccccc2c2cc(NC(=O)C(C)C)ccc21 | 96* | -21 | 5 | 12 | 20
O=C(O)CC12CC3CC(C1)CC(n1ncc(NCc4ccco4)c(Cl)c1=O)(C3)C2 | 1 | 22 | -16 | -14 | -9
O=C(CN1CCCc2ccccc21)NC(=O)NCc1ccccc1 | -4 | -3 | -2 | -2 | -3
OCc1ccc2c(c1)c(-c1ccc3c(c1)OCCO3)c(-c1ccccc1)n2-c1ccccc1 | . | 12 | 5 | 4 | 92*
O=C(CSc1ccc([N+](=O)[O-])cn1)Nc1cc(C(F)(F)F)ccc1N1CCOCC1 | 0 | 2 | -3 | 16 | 1
Cc1ccc(S(=O)(=O)NCCC(=O)NCC(c2ccco2)N2CCCCC2)cc1C (stereo not given) | -4 | 20 | -7 | -10 | 39
Cc1cc(C)c(CN2CCN(C(=O)Cn3cnc4c(OCc5ccccc5)ncnc43)CC2)c(C)c1 | . | 16 | 77* | 80 | .
COc1cc2c(cc1NC(=O)Nc1cccc(C)c1)oc1ccccc12 | -29 | -13 | 9 | 6 | 20
CCN1CCN(CCNC(=O)c2ccc3c(c2)N(Cc2ccc(F)cc2)C(=O)/C(=C/c2ccccc2)S3)CC1 | 2 | 25 | 16 | 77 | 103*
CCOC(=O)c1cnc(-n2nc(C)cc2C)nc1NCCc1ccccc1 | 3 | -36 | 57 | 46 | -16
COC(=O)c1c(C(=O)OC)c(-c2ccc(Cl)c(Cl)c2)n2c1CCC2 | 111* | 29 | 9 | 8 | 6
SMILES | Calb FLC | PfHsp90 set2 | Beta apoptosis | Shn3 3UTR inh | CSC inhib
NS(=O)(=O)c1ccc(CCNCc2cc(Cl)ccc2OCc2ccccc2)cc1 | -3 | -14 | 42 | 84 | -5
O=C(N/N=C/c1sc2ccccc2c1O)c1cccc2ccccc12 | 88* | 104* | 97* | 70 | 97*
Cc1c(CCOC(=O)C23CC4(C)CC(C)(CC(C)(C4)C2)C3)sc[n+]1CC(=O)c1ccccc1 | 113* | -21 | 22 | 90* | .
COc1ccccc1Cc1c(-c2ccccc2)nc2c(C)cc(Br)cn12 | . | . | . | 1 | .
CCCCN(C(=O)c1[nH]c(C)c(C(=O)OCC)c1C)c1c(N)n(CCCC)c(=O)[nH]c1=O | . | -23 | -1 | -10 | -9
O=C(CSc1nnnn1-c1ccc(F)cc1)Nc1ccccc1F | -2 | -17 | -12 | -3 | -18
COc1cccc(CN(C)C(=O)c2cc(-c3cccs3)nc3ccccc23)c1 | 1 | 28 | 3 | 2 | 4
O=c1cc(-c2ccccc2Cl)oc2c(NS(=O)(=O)c3cc(Cl)cc(Cl)c3O)ccc(O)c12 | ? | . | 45 | 1 | 102*
Cc1cccc(N2CCN(C(=O)C3CCC(=O)N(Cc4ccccc4F)C3)CC2)c1C (stereo not given) | -8 | -17 | 1 | 4 | 21
Cc1ccc2sc(N(CCCN(C)C)C(=O)c3ccc(S(=O)(=O)N(C)C4CCCCC4)cc3)nc2c1C | -11 | . | . | 0 | 89*
CCCS(=O)(=O)NC(=O)C1(C)CCCN(C(=O)COCc2ccccc2)C1 (stereo not given) | . | . | . | 1 | .
CCC(C)c1ccc2oc(-c3ccc(NC(=O)Cn4cnc5c(=O)n(C)c(=O)n(C)c54)cc3)nc2c1 (stereo not given) | 5 | . | 13 | -63 | 18
O=C(c1cc(F)c(F)cc1Cl)N1CCN(S(=O)(=O)c2cccs2)CC1 | . | . | . | -3 | .
COc1ccccc1OCCCCOc1ccccc1C(C)=O | ? | -22 | 100* | 41 | 8
COC(=O)c1cccc(NC(=O)c2cccnc2C(=O)O)c1C | 11 | -13 | 0 | 2 | 0
Cc1ccc(OCC(=O)N/N=C2\CC(=O)CC(C)(C)C2)c(Br)c1 | -10 | -3 | -3 | -39 | .
Cc1ccc(CN2C(=O)/C(=C\c3ccc(C(=O)NCc4cccnc4)cc3)Oc3ccccc32)cc1 | 1 | . | 99* | . | 108*
Cc1nnc(SCC(=O)c2ccc(C(C)C)cc2)s1 | -8 | -10 | 2 | -12 | .
C/C(=C\c1ccc(C(=O)O)cc1)c1ccc2c(c1)C(C)(C)CCC2(C)C | . | 3 | -15 | 13 | 101*
O=C(CN1CCN(c2ccc(O)cc2)CC1)Nc1ccc(SC(F)F)cc1 | 3 | -7 | 6 | 67 | 134*
Cn1cc(C=CC(=O)O)c2nccnc21 | . | . | . | -16 | .
O=S(=O)(c1ccccc1)[C@@]1(c2ccc(Br)cc2)C[C@@H]2ON=C(c3ccccc3)[C@@H]2C1 | -1 | -46 | 1 | 6 | -28
CN1/C(=C/C(=O)c2nc(S(C)(=O)=O)ncc2Cl)C(C)(C)c2ccccc21 | -16 | -68 | 61 | 96* | 111*
Cc1cc2oc(=O)c(CC(=O)NCCCN(C)C)c(C)c2c2occ(C(C)(C)C)c12 | 8 | . | 8 | . | 91*
C/C(=N\Nc1nc(-c2ccccc2O)nc2ccccc12)c1ccccc1 | 18 | 7 | 17 | -11 | -12
O=C(NCCCn1ccnc1)c1ccc(COc2ccccc2)o1 | 4 | . | . | -6 | -4
Cc1cccc(OCCOC(=O)CN2C(=O)NC3(CCCC3)C2=O)c1 | 2 | 17 | -2 | -3 | 0
